# In PubChem BioAssay AID1950 (The Scripps Research Institute Molecular Screening Center, 2009):
# In all, about 300,000 compounds went through this assay and about 1,000 (0.33%) were called active. Cut-off read from the data, not from the text of the source: active = inhibition above about 28%; inactive = the rest. For the sample, actives were picked, then their nearest neighbours and some compounds at random.
# Test system: EBNA-1 (Epstein-Barr virus nuclear antigen 1), Human herpesvirus 4
# Assay: EBNA-1 DNA-binding inhibitors, primary screen, biochemical, fluorescence polarization (AID 1950)
# Details: at 14.8 µM, active compounds read high
row,Structure (SMILES),inhibition
1,COc1ccc(C(=O)N[C@H](C(=O)NCc2ccccc2)C(C)C)cc1,5.98% (inactive)
2,CC(C)NC(=O)NC(=O)COC(=O)c1ccc(NC(=O)CC#N)cc1,8.39% (inactive)
3,CCC1CCCCN1C(=O)CSc1nc2c(c(=O)n1C)SC(C)C2 (stereo unspecified),-3.4% (inactive)
4,NC(=O)C(Cc1ccccc1)NC(=O)C12CC3CC(CC(C3)C1)C2 (stereo unspecified),3.55% (inactive)
5,COC(=O)c1sc(NC(=O)c2ccc(OC)cc2OC)nc1C,5.25% (inactive)
6,Cc1cccc(N=Nc2c(C)[nH]n(-c3ccccc3)c2=O)c1,-10.4% (inactive)
7,Cc1ccc(C(=O)NNC(=O)c2cc3cc4ccccc4nc3s2)cc1,66.7% (active)
8,CC(=O)n1cc([C@@H]2C=C(C(=O)N3CCN(Cc4ccc5c(c4)OCO5)CC3)O[C@H](OCc3ccc(CO)cc3)C2)c2ccccc21,-9.33% (inactive)
9,COc1ccc(C(C(=O)NCc2ccccc2)N(Cc2cccs2)C(=O)c2cnccn2)cc1 (stereo unspecified),4.32% (inactive)
10,O=C1CC(Cc2ccc(Cl)cc2)C(=O)N1c1cc(Cl)ccn1 (stereo unspecified),-3.65% (inactive)
11,CCOc1ccc(OCC)c(NC(=O)C(NS(=O)(=O)c2ccc3c(c2)oc(=O)n3C)C(C)C)c1 (stereo unspecified),38% (active)
12,Oc1ccccc1CNc1ncc(Br)cc1Br,-8.83% (inactive)
13,CC(=O)N1CCCc2cc(S(=O)(=O)N3CCCC(C(=O)N4CCN(c5cccc(Cl)c5)CC4)C3)ccc21 (stereo unspecified),-6.48% (inactive)
14,Cc1ccc(C(=O)NNC(=O)c2cccs2)cc1,-0.94% (inactive)
15,O=c1o[nH]c(-c2ccccc2)c1N=Nc1c(F)cccc1Cl,-1.23% (inactive)
16,O=C(OCC1OC(Oc2ccc(O)cc2)C(O)C(O)C1O)c1ccccc1 (stereo unspecified),-9.05% (inactive)
17,COCCNc1cc(-c2ccccc2)nc2cc(-c3cccc(F)c3)nn12,-2.12% (inactive)
18,O=C(N/N=C/c1sc(N2CCCCC2)nc1-c1cccs1)c1cccnc1,-5.56% (inactive)
19,CCCCNC(=O)c1onc(CSc2cccc(OC)c2)c1C(=O)O,8.58% (inactive)
20,CC(C)OC(=O)c1ccc(COc2ccc3ccc(=O)oc3c2)o1,0.87% (inactive)
21,COc1ccc(C(=O)OCC(=O)c2ccc(Cl)s2)c(OC)c1OC,-6.57% (inactive)
22,O=C(Nc1cccc(O)c1)c1ccc(C(=O)c2ccccc2)o1,10.1% (inactive)
23,O=C(COc1ccc(/C=N/NC(=O)c2ccc(O)cc2)cc1)Nc1ccc([N+](=O)[O-])cc1,52.6% (active)

row,Structure (SMILES),inhibition
1,COc1ccc(S(=O)(=O)N2CCCCCC2)cc1C(=O)OCC(=O)Nc1cc(C)on1,-10.6% (inactive)
2,COc1ccc(C(=O)Nc2cccc(NC(=O)c3ccc(OC)cc3OC)n2)c(OC)c1,64.7% (active)
3,COc1ccc(CCn2c(NCCCN3CCOCC3)nc3c2c(=O)[nH]c(=O)n3C)cc1,5.1% (inactive)
4,O=C(OCC1O[C@@H](OC(=O)c2cc(O)c(O)c(O)c2)[C@@H](OC(=O)c2cc(O)c(O)c(O)c2)[C@@H](OC(=O)c2cc(O)c(O)c(O)c2)[C@@H]1OC(=O)c1cc(O)c(O)c(O)c1)c1cc(O)c(O)c(O)c1 (stereo partly specified),36.5% (active)
5,O=C(NNC(=O)c1cc2c(s1)CCCC2)c1ccccc1,6.96% (inactive)
6,CCOC(=O)C1=C(C)Nc2nc3ccccc3n2C1c1cccs1 (stereo unspecified),3.55% (inactive)
7,COc1cccc(N2CC(NS(=O)(=O)c3cccs3)CC2=O)c1 (stereo unspecified),-3.98% (inactive)
8,COc1ccc(C23NCCN2C(=O)c2ccccc23)cc1 (stereo unspecified),-4.33% (inactive)
9,N#Cc1nc(N)nc(N(c2ccccc2)c2ccccc2)n1,32.2% (active)
10,O=C(NCCOc1cccnc1)c1ccc(OC2CCN(Cc3ccccn3)CC2)cc1,6.33% (inactive)
11,Cc1ccc(CNC(=O)c2cccnc2Cl)cc1,-0.4% (inactive)
12,COc1ccc(CNc2nc3c(c(=O)[nH]c(=O)n3C)n2Cc2ccccc2)cc1,28.1% (active)
13,CC(Oc1ccc(Br)cc1)C(=O)NCC(c1ccco1)N1CCCCC1 (stereo unspecified),-5.29% (inactive)
14,COc1ccc(CN2C(=O)CC(Cc3ccc(C)cc3)C2=O)cc1OC (stereo unspecified),9.56% (inactive)
15,O=C(Cc1ccccc1)Nc1cccc(NC(=O)c2ccccc2)c1,-12.9% (inactive)
16,COc1ccc(C(C(=O)NC2CCCC2)N(CCCO)C(=O)Cn2nnc(-c3ccc(C)o3)n2)cc1 (stereo unspecified),-26.3% (inactive)
17,Cc1ccc(NC(=O)c2cc(-c3ccccc3O)n[nH]2)cc1C,-0.09% (inactive)
18,CCOc1ccc(NC(=O)c2ccc(NC(=O)COC(=O)c3ccc(NC(=O)CC#N)cc3)cc2)cc1,31.4% (active)
19,Nc1ccc(S(=O)(=O)Nc2nccc(/C=C/c3ccc(Br)s3)n2)cc1,40.2% (active)
20,CN1CCC(=NNC(=O)CN(c2cccc(Cl)c2)S(C)(=O)=O)CC1,-1.28% (inactive)
21,CCOc1[nH]n(-c2ccc(Cl)cc2)c(=O)c1C=Nc1ccc(O)cc1,36.6% (active)
22,CCOc1cc(C2C(C(=O)c3ccco3)=C(O)C(=O)N2Cc2ccccc2)ccc1O (stereo unspecified),1.15% (inactive)
23,Cc1cc(OCC(=O)NCC(O)c2ccccc2)c2c(C)c(C)c(=O)oc2c1 (stereo unspecified),3.74% (inactive)

row,Structure (SMILES),inhibition
1,CC(=O)Nc1ccc(NC(=S)NC(=O)c2ccc([N+](=O)[O-])c(C)c2)cc1,-0.91% (inactive)
2,O=C(Nc1cccc(Br)c1)c1ccc2snnc2c1,-4.42% (inactive)
3,CSCCC(NS(=O)(=O)c1ccc2c(c1)oc(=O)n2C)C(=O)NCc1ccccc1 (stereo unspecified),1.42% (inactive)
4,CC(=O)c1cc2c(cc1NC(=O)Cn1nc(-c3ccc(F)cc3)ccc1=O)OCO2,-3.93% (inactive)
5,O=[N+]([O-])c1cc(S(=O)(=O)Nc2cccc(Cl)c2)ccc1N=Nc1c(O)[nH]c2ccccc12,-1.48% (inactive)
6,COc1ccc(Cc2nnc(NC(=O)c3ccc(OC)cc3OC)s2)cc1,-11.6% (inactive)
7,Oc1cccc2ccc(/C=C/c3ccc(Br)s3)nc12,7.77% (inactive)
8,Cc1ccc(-c2nn(-c3ccccc3)cc2/C=C2\SC(=S)N(CCCCCC(=O)O)C2=O)o1,29.3% (active)
9,O=C(COc1ccc([N+](=O)[O-])cc1)Nc1cccc(C(=O)Nc2ccccc2C(=O)O)c1,8.21% (inactive)
10,CCOc1cccc(SCc2noc(C(=O)NC(C)C)c2C(=O)O)c1,29.7% (active)
11,CCc1ccccc1OCC(=O)Nc1ccc2c(c1)OCCO2,-5.94% (inactive)
12,CC/C(O)=C1\C(=O)CC(C)(C)CC1=NCCc1nc2ccccc2[nH]1,0.38% (inactive)
13,CCOc1ccc(N=C2NC(=O)S/C2=C\c2ccc(O)cc2)cc1,22% (inactive)
14,CCCCNC(=O)CSc1nc2ccc(NC(=O)CSc3nnc(COc4ccccc4C)n3C)cc2s1,-11.7% (inactive)
15,CCOc1ccc(C(=O)Nc2ccncc2)cc1,-2.27% (inactive)
16,Nc1nnc(SCC(=O)Nc2ccc3nc(SCC(=O)Nc4ccccc4)sc3c2)s1,45.6% (active)
17,O=C(Nc1cccc(NC(=O)c2cccc(F)c2)c1)c1ccccc1,-2.13% (inactive)
18,O=C(COC(=O)c1ncc(Cl)c(Cl)c1Cl)NCc1cccs1,4.36% (inactive)
19,CC(=O)NNC(=O)c1csc(Cc2c(Cl)sc3ccc(Cl)cc23)n1,-5.11% (inactive)
20,N=c1n(Cc2ccc(Cl)cc2)c2ccccc2n1CC(O)c1ccco1 (stereo unspecified),-2.62% (inactive)
21,Cc1cc2oc(=O)cc(CN(C)Cc3ccc(OC(F)F)cc3)c2cc1Cl,2.59% (inactive)
22,Cc1ccc(NS(=O)(=O)c2ccc3c(c2)n(C)c(=O)c(=O)n3C)c(C)c1,-9.29% (inactive)
23,COC(=O)c1ccc(CSc2nc3ccccc3c(=O)n2-c2cccc(OC)c2)o1,-0.73% (inactive)

row,Structure (SMILES),inhibition
1,COc1cccc(-n2c(SCC(=O)c3c[nH]c4ccccc34)nc3ccccc3c2=O)c1,46.8% (active)
2,COc1cccc(NC(=O)CCNS(=O)(=O)c2ccc3c(c2)oc(=O)n3C)c1,-10.5% (inactive)
3,CCC(=O)Nc1ccc(C(=O)Nc2ccc3c(c2)C(=O)N(CC2CCCO2)C3=O)cc1 (stereo unspecified),57.9% (active)
4,COc1cc(NS(=O)(=O)c2ccc(N=Cc3c(C)[nH]n(-c4ccccc4)c3=O)cc2)nc(OC)n1,14.1% (inactive)
5,O=C(CCC(=O)OCc1cccc(C(=O)Oc2ccccc2)c1)Nc1cccc2ccccc12,0.44% (inactive)
6,CC(Sc1nc2c([nH]c3ccccc32)c(=O)n1C)c1ccccc1 (stereo unspecified),13.4% (inactive)
7,CC(=O)N1CC(C)c2scc(C)[n+]2-c2ccccc21 (stereo unspecified),0.91% (inactive)
8,COCCNC(=O)c1onc(CSc2cccc(C)c2)c1C(=O)O,-0.97% (inactive)
9,C=CCNC(=S)/N=c1/ccccn1Cc1ccccc1,3.92% (inactive)
10,O=C(NC1CCCC1)C(c1ccccn1)N(C(=O)c1csnn1)C1CCCC1 (stereo unspecified),2.45% (inactive)
11,CCOC(=O)c1ccc(NC(=O)C2CC(=O)Nc3nc4ccccc4n32)cc1 (stereo unspecified),30.4% (active)
12,Cc1cc2nc3n(c2cc1C)CC1CC(C(=O)NCCC(C)C)N(C)C31 (stereo unspecified),-5.15% (inactive)
13,Cc1ccc(O)c(-c2cc(C(=O)NCc3ccccc3)[nH]n2)c1,30.8% (active)
14,COc1ccc(CCNC(=S)N2CCN(S(=O)(=O)c3ccc(Cl)cc3)CC2)cc1,7.36% (inactive)
15,CCN(CC(=O)Nc1c(F)cccc1F)C(=O)C1CCC1,-2.05% (inactive)
16,CCCCNC(=O)CCn1nc(-c2ccc(Cl)cc2)ccc1=O,-9.91% (inactive)
17,CC(=O)c1ccc(NC(=O)C2CC(=O)Nc3nc4ccccc4n32)cc1 (stereo unspecified),-7.52% (inactive)
18,C/C(=N\OCC(=O)O)c1ccc(Cl)cc1,8.77% (inactive)
19,COc1ccc(S(=O)(=O)Nc2ccc(S(=O)(=O)N3CCCCC3)cc2)cc1OC,-12.3% (inactive)
20,COc1ccc(/C=C2\SC(=S)N(CCCC(=O)NC3CCCC3)C2=O)cc1OC,-4.95% (inactive)
21,C/C(=N\NC(=S)NCc1ccccc1)c1ccc(Cl)cc1,-0.89% (inactive)
22,CN(C)S(=O)(=O)c1cccc(-c2nn(-c3ccccc3)cc2/C=C2\SC(=S)N(CC(=O)O)C2=O)c1,1.09% (inactive)
